In the library only some 5.7% were active in any assay of this set; here they are far more common.
GLP1R cytotox: cytotoxic in the GLP-1 receptor inverse agonist counter-screen. HEK293 cAMP-luciferase reporter cells, luminescence, 24 h. Potency, µM (doses to about 38.3 µM), usual class: inhibitors. 410,000 tested, 0.13% active. AID 624418;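 also: loss of luciferase light is scored as toxicity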
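Compound-treated cells are incubated 24 hr at 37 deg C under 5% CO2 after a 12 hour attachment period, then luciferase detection reagent is added and luminescence is measured following 12 min at room temperature; lowered signal indicates toxicity.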
GLP-1R agonist: GLP-1 receptor (human) agonism | Potency, µM (titrated, usually from 45.6 µM), most hits filed as activators | 380,000 tested, 0.007% active | HEK293 GLP-1R CRE-luciferase, luminescence, 4-6 h; cells express a hypersensitive GLP-1R form | AID 624172
Target sequence (P43220 whole entry, looked up): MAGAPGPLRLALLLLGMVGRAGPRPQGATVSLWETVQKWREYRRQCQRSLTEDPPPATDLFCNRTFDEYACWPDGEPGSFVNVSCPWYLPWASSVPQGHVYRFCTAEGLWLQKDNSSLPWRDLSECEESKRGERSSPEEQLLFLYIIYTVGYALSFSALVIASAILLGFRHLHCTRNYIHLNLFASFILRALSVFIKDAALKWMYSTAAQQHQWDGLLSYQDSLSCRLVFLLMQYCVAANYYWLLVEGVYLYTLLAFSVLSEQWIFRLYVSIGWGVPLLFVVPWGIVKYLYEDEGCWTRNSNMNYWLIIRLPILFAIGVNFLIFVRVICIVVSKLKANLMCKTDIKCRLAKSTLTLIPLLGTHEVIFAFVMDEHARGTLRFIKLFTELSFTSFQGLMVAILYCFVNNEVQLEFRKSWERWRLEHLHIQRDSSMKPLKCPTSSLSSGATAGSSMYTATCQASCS
D3 antag: D3 dopamine receptor (human) antagonism; max response, negative = inhibition, %; AID 652054; P35462; D3R cells, DiscoveRx beta-arrestin luminescence, antagonist mode; hits give low values; 360,000 tested, 2.5% active; in the data active = max response below about -50%; inconclusive = no clear call, values can overlap the other calls
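Cells expressing the human receptor were seeded at 1500 cells/well, incubated overnight at 37 degrees C in 5% CO2, then exposed to library compounds with dopamine controls for 90 minutes at 37 degrees C before luminescent detection.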
D3 ag: D3 dopamine receptor (human) agonism. 410,000 tested, 0.58% active. AID 652048. P35462. max activation, %. D3R DiscoveRx beta-arrestin cells, luminescence, 90 min; in the data active = max activation above about 30%
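Agonist mode: compounds and dopamine controls were applied to plated cells for 90 min at 37 degrees C after an overnight attachment at 1500 cells/well. Luminescent read-out followed 30 - 60 minutes at room temperature with DiscoveRx detection reagent.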
GLP-1R inv ag: acts as inverse agonist at human GLP-1 receptor; AID 624417; HEK293 GLP-1R CRE-luciferase, luminescence, 24 h; GLP-1R form is constitutively active; P43220; Potency, µM (series often up to 38.3 µM), hits mostly inhibitors; 410,000 tested, 1.6% active; also: nearly all actives have a fitted effect of over 55% in size
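HEK293 cells stably co-expressing a cAMP-responsive luciferase reporter and constitutively active GLP-1R were seeded, incubated 12 h, then exposed to compounds for 24 h at 37 C. Luminescence was read 12 min after detection reagent; inverse agonists lower signal.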
ClpP mod: qHTS Assay for Activators of ClpP; purified B. subtilis ClpP, FRET peptide cleavage, 20 min; Potency, µM (top dose mostly 57.5 µM); 340,000 tested, 1.9% active; AID 651965, 2013; active = well fitted falling curve with a large enough effect; inconclusive = small, poorly fitted or top-dose-only effect; inactive = no such curve, though single readings can be large or run the other way; also: the source files actives as falling curves though it sought activators and does not explain the sign; nearly all actives have a fitted effect of over 65% in size
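FRET quenching reversal measured ClpP activation: 10 microg/mL B. subtilis ClpP at pH 8 with the FRET-FV decapeptide, read at 430 nm after 320 nm excitation. The 20-min minus 0-min signal was scaled between DMSO/no-enzyme wells and ADEP (5.8 microM final).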
A number is an active result; . = inactive; ? = inconclusive; / = no result given. Unless noted, calls follow the shape of the dose curve; as a rule, active = well fitted curve in the direction sought with a large enough effect; inconclusive = small, poorly fitted or top-dose-only effect, or another doubt; inactive = no such curve, though single readings can be large; an effect the other way counts as inactive or inconclusive.

SMILES | GLP1R cytotox | GLP-1R agonist | D3 antag | D3 ag | GLP-1R inv ag | ClpP mod
CC(C)(C)c1ccc(OCCCC(=O)NNC(=O)c2ccccc2O)cc1 | . | . | . | . | 13µM | /
O=C(O)c1cc(-c2ccc(Cl)s2)nc2ccccc12 | . | . | . | . | . | /
Cc1cccc(-c2nc3c4ccccc4nc(N4CCN(c5cccc(Cl)c5)CC4)n3n2)c1 | . | / | / | . | . | .
Nc1nc2c3ccccc3nc(C3CC3)n2n1 | . | . | . | . | . | 22µM
CCc1ccc(NC(=O)CN2CCCN(S(=O)(=O)c3ccc(F)cc3)CC2)cc1 | . | . | . | . | 5.01µM | .
COc1ccc(-c2ccccc2)cc1NCc1ccccc1C | . | . | . | . | ? | 13µM
COc1ccc(Br)cc1CNCc1c(C(=O)O)c(C)n(Cc2ccccc2C)c1C | . | / | / | . | . | .
COc1cc(C)ccc1OCCOCCN(C)Cc1ccccc1 | . | . | ? | . | ? | .
CCCN1CNc2c(c(=O)[nH]c(=S)n2CCc2cccs2)C1 | / | / | / | / | / | .
Cc1cccc(OCC(=O)N(Cc2ccc(N(C)C)cc2)Cc2ccco2)c1C | . | / | / | . | 10µM | .
COc1ccc(Br)cc1CNC(=O)Cn1c(=O)c2cccn2c2ccc(F)cc21 | . | / | / | . | . | .
COc1ccc(CCNC(=O)CC(=O)N/N=C/c2ccc(C(=O)O)cc2)cc1OC | . | . | . | . | . | 14µM
COCC1CCCN(Cc2cn(-c3ccccc3F)nc2-c2cc(C)sc2C)C1 (centres undefined) | . | . | -71 | . | ? | .
OC(CBr)C[n+]1cc(Br)cc2ccccc21 (centres undefined) | / | / | / | / | / | .
COc1ccccc1CNC(=O)c1oc2ccc(S(=O)(=O)N3CCCCC3)cc2c1C | . | / | / | . | ? | .
COc1ccc(C(c2nnnn2C(C)(C)C)N2CCN(C/C=C/c3ccccc3)CC2)cc1 (centres undefined) | . | . | -67 | . | . | .
Cc1ccc(-n2nc3c(=O)n(CCCC(=O)NCc4ccc(Cl)cc4)nc(C)c3c2C)cc1 | . | . | . | . | ? | .
COc1ccc(NC(=O)COC(=O)c2c3c(nc4ccccc24)CCCC3)cc1Cl | ? | . | . | . | 3.5µM | .
CCOC(=O)C1CCN(c2nc(C)cc(C)c2C#N)CC1 | . | . | . | . | . | /
CC(C)c1ccccc1OCC(=O)N(C)CC(=O)Nc1ccc(F)cc1 | . | . | -58.1 | . | ? | .
COc1cc(NC(=O)c2cc(Cl)c(OC)c(Cl)c2)ccc1NC(=O)c1cc2ccccc2o1 | . | / | / | . | . | .
O=C(NCCN1CCC(n2c(=O)[nH]c3ccccc32)CC1)c1ccc(F)c(F)c1 | . | . | -93.2 | . | . | .
CCn1nnnc1Sc1nc(C)nc2scc(-c3ccccc3)c12 | / | / | / | / | / | .
O=C(O)C1CCC(C(=O)O)SS1 (centres undefined) | . | . | . | . | . | /
COc1ccccc1CN(C)C(=O)C(NC(=O)Cc1cccc2ccccc12)C(C)C (centres undefined) | ? | . | . | . | 10µM | /
SMILES | GLP1R cytotox | GLP-1R agonist | D3 antag | D3 ag | GLP-1R inv ag | ClpP mod
O=C(Nc1ccc(/C=C/c2nc3ccccc3o2)cc1)c1cccc(C(F)(F)F)c1 | . | . | . | . | 3.2µM | 16µM
CCCSCCCNC(=O)c1ccc2nc(Cc3ccccc3)oc2c1 | . | / | / | . | . | .
CCOc1ccc(CNC(=O)c2cnc3sc(N(CC)CC)nn3c2=O)cc1OC | . | / | / | . | . | 32µM
Cc1ccc(C2c3[nH]c4ccccc4c3CCN2C(=O)CSCc2ccc(F)cc2)cc1 (centres undefined) | . | / | / | . | ? | .
CCCN1C(=O)C2(c3ccccc31)c1c(oc3ccc(F)cc3c1=O)C(=O)N2CCCOC(C)C (centres undefined) | . | / | / | . | . | .
Cc1cc(-c2ccc(C)c(S(=O)(=O)Nc3ccccn3)c2)on1 | . | / | / | . | . | 28µM

Screens from PubChem BioAssay.
